For part of these data: Results with a measured potency or affinity are listed apart. Activity calls are given as the source filed them.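 Rule for the calls, unless noted: active = earlier screen potentiator hit that boosts the TRPC4 ion channel at some dose, with a dose response; inactive = no potentiation, no dose response, or not a prior hit.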
Assays:
[1] = test system: TRPC4 beta (transient receptor potential cation channel C4), mouse; assay: TRPC4 cation channel opening, retest – cell-based, Fluo4 calcium, HEK293 TRPC4beta/mu-opioid, duplicates, 10 µM, confirmation (AID 2426;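 active = fluorescence ratio normalized to control raised more than 50% in primary screen plus both repeat runs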;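 for activation: percent rise of integrated ratio over buffer wells lacking compound which define 0%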); conditions: Fluo4 calcium fluorescence, at 10 µM; stronger effect = higher value
[2] = test system: transient receptor potential cation channel C4 beta (TRPC4), mouse; assay: TRPC4 cation channel opening, second retest – cell-based, second round, Fluo4, HEK293 TRPC4beta/mu-opioid, 1 µM, confirmation (AID 2461;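 active = primary screen active and over 50% activation in each of two duplicate runs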;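 for activation: 0% = wells without test compound as baseline of integrated fluorescence ratio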); conditions: Fluo4 calcium fluorescence, at 1 µM; stronger effect = higher value
[3] = test system: TRPC4 (transient receptor potential cation channel C4 beta), mouse; assay: potentiation of DAMGO EC20 TRPC4 response – cell-based, second round, Fluo-4, HEK293 TRPC4beta/mu-opioid, 1 µM, confirmation (AID 2554;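 active = primary screen hit whose fluorescence ratio, in both repeats, exceeds the weak agonist control mean by 3 SD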); conditions: DAMGO EC20, Fluo-4 calcium flux, at 1 µM; stronger effect = higher value
[4] = test system: TRPC4 beta (transient receptor potential cation channel C4), mouse; assay: potentiation of DAMGO EC20 TRPC4 response – cell-based, Fluo-4, HEK293 TRPC4beta/mu-opioid, confirmation (AID 2555;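 active = primary screen hit whose calcium fluorescence ratio, in both repeats, exceeds the weak agonist control mean by 3 SD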); conditions: DAMGO EC20, Fluo-4 calcium flux, at 10 µM; stronger effect = higher value
[5] = biological target: Short transient receptor potential channel 4 (Mus musculus) (UniProt Q9QUQ5); assay: blockers of DAMGO-evoked TRPC4 calcium flux – cell-based, Fluo4, HEK293 TRPC4beta/mu-opioid, confirmation (AID 2636;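 active = calcium signal cut by more than 3 SD below the full-agonist control yet still positive, in both repeats and the earlier primary screen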); conditions: at 10 µM; stronger effect = higher value
Chain of Short transient receptor potential channel 4 (Mus musculus) (Q9QUQ5 whole entry, looked up): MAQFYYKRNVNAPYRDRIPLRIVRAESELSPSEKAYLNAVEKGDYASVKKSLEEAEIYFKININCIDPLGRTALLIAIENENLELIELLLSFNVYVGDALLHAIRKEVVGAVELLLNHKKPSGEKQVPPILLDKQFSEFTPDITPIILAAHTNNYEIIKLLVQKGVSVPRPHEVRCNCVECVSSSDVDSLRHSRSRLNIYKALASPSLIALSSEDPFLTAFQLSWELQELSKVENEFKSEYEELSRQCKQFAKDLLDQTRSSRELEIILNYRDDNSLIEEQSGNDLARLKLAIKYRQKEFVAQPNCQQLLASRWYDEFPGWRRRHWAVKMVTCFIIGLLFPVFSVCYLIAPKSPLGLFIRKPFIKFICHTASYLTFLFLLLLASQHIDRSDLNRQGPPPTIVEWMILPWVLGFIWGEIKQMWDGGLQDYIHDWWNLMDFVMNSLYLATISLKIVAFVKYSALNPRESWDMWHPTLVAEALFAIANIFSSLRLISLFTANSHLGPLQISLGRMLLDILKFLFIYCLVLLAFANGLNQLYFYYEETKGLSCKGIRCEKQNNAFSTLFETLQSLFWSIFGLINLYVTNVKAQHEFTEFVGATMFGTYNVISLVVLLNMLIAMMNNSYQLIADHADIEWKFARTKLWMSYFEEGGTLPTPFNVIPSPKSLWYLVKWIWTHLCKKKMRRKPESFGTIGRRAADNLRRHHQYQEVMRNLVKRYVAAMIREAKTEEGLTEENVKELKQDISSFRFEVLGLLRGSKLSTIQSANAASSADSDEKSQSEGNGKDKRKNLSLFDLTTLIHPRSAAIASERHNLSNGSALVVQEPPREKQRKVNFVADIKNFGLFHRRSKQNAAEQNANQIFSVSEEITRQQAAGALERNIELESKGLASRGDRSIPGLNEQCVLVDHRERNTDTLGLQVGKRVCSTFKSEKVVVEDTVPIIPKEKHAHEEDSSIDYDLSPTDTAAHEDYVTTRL

[6] = biological target: Short transient receptor potential channel 4 (Mus musculus) (UniProt Q9QUQ5); assay: blockers of DAMGO-evoked TRPC4 calcium flux – cell-based, second round, Fluo4, HEK293 TRPC4beta/mu-opioid, 1 µM, confirmation (AID 2637;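 active = calcium signal ratio cut to more than 3 SD under the fully stimulated control mean yet still positive, in both repeats and the primary screen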); conditions: at 1 µM; stronger effect = higher value
[7] = biological target: Short transient receptor potential channel 4 (Mus musculus) (UniProt Q9QUQ5); assay: potentiation of DAMGO-evoked TRPC4 calcium signal – cell-based, HEK293 TRPC4/mu-opioid, Fluo-4 calcium, EC20 DAMGO, dose response (AID 434941);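 note: calcium entry triggered by an EC20 dose of DAMGO at the co-expressed mu-opioid receptor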
[8] = biological target: Short transient receptor potential channel 4 (Mus musculus) (UniProt Q9QUQ5); assay: block of DAMGO-driven TRPC4 calcium entry – cell-based, HEK293 TRPC4/mu-opioid, Fluo-4 calcium, dose response (AID 434942;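 active = primary screen inhibitor hit that blocks the TRPC4 channel at some tested dose, yielding a dose curve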)
[9] = biological target: Short transient receptor potential channel 6 (Mus musculus) (UniProt Q61143); assay: TRPC6 blockade by TRPC4 inhibitor hits – cell-based, HEK293, membrane potential dye, duplicate, selectivity assay for TRPC4 inhibitor project, confirmation (AID 434948;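 active = active in primary screen and both duplicates, each dropping signal beyond three positive-control SD with fluorescence still positive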); conditions: HEK293 TRPC6, membrane potential dye fluorescence, at 10 µM, stimulated with maximal-effect acetylcholine; stronger effect = higher value
Chain of Short transient receptor potential channel 6 (Mus musculus) (Q61143 whole entry, looked up): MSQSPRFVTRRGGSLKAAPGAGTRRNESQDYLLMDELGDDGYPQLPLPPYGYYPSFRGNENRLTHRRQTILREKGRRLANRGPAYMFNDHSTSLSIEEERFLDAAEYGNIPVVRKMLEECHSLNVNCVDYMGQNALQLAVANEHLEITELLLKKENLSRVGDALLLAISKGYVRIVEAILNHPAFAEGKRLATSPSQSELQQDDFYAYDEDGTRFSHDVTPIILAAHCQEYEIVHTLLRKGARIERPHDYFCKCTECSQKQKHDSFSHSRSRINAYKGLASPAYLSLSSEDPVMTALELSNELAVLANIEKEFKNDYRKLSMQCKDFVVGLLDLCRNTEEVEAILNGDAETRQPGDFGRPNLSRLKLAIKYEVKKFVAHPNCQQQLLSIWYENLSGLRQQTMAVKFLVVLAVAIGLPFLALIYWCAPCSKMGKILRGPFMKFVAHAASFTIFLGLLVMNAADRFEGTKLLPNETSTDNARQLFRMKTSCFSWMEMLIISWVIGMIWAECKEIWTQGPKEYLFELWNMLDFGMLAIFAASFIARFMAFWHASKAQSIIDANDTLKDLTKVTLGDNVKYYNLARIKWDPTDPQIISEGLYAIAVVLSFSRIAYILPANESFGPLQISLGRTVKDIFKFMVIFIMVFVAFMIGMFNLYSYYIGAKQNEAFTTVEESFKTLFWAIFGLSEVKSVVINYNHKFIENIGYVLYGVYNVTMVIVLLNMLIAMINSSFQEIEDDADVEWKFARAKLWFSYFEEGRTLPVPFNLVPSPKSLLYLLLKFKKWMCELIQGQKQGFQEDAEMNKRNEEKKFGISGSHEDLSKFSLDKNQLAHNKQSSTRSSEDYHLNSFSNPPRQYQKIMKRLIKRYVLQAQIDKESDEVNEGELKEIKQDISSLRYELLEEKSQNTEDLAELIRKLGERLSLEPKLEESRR

[10] = biological target: Short transient receptor potential channel 6 (Mus musculus) (UniProt Q61143); assay: TRPC6 opening by TRPC4 activator hits – cell-based, HEK293, membrane potential dye, duplicate, selectivity assay for TRPC4 activator project, confirmation (AID 434950;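 active = membrane potential signal rise above negative control mean plus 3 SD in both duplicates, also active in the earlier TRPC4 screen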;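 for activation: 0% = buffer only wells and 100% = acetylcholine maximal-effect wells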); conditions: HEK293 TRPC6, membrane potential fluorescence, at 10 µM; activation: stronger effect = higher value; outcome: activation
[11] = biological target: Short transient receptor potential channel 6 (Mus musculus) (UniProt Q61143); assay: positive modulators of mouse TRPC6 channel – HEK293 cells, membrane potential dye, duplicate, selectivity assay for TRPC4 potentiator project, confirmation (AID 434952;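 active = compound raising the membrane signal above positive-control mean plus 3 SD in both repeats, and a primary screen hit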); conditions: HEK293 TRPC6, membrane potential dye fluorescence, at 10 µM, maximal acetylcholine added after compound; stronger effect = higher value
[12] = biological target: Short transient receptor potential channel 4 (Mus musculus) (UniProt Q9QUQ5); assay: calcium flux activators in TRPC4/5HT1a cells, counter-screen for TRPC4 activator project, cell-based, second counter screen, HEK293 TRPC4/5HT1a, Fluo-4 (AID 434977;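 active = calcium signal rise above buffer-control mean plus 5 SD in both duplicates, and also a hit in the primary screen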;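 for activation: plate controls were assay buffer for no effect and maximal serotonin response for full effect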); conditions: Fluo-4 calcium flux, at 10 µM; stronger effect = higher value
[13] = serotonin-gated TRPC4 signal block – cell-based, second counter screen, HEK293 TRPC4/5HT1a, Fluo-4, counter-screen for TRPC4 inhibitor project, confirmation (AID 434978;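 active = primary screen active whose calcium signal fell more than 3 SD beyond the full-serotonin control mean in both duplicate plates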;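 note: serotonin given first at submaximal then at maximal dose after compound preincubation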); conditions: Fluo-4 calcium flux, at 10 µM, serotonin added to trigger calcium flux; stronger effect = higher value
[14] = test system: TRPC4 (mouse), co-expressed with 5HT1a in HEK293; assay: enhancement of serotonin-evoked TRPC4 response – cell-based, second counter screen, HEK293 TRPC4/5HT1a, Fluo-4, counter-screen for TRPC4 potentiator project, confirmation (AID 434979;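 active = signal rise over 3 SD above mean of control wells given weak agonist, in both repeats and first screen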); conditions: Fluo-4 calcium flux, at 10 µM, serotonin added at its EC20 dose; stronger effect = higher value
[15] = nonspecific calcium rise without TRPC4 – cell-based, HEK293 mu-opioid receptor line, counter-screen for TRPC4 activator project, confirmation (AID 449723;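 active = hit in primary screen, with calcium signal over 5 SD above buffer well mean in both duplicates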;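 note: counter screen cells carry the mu-opioid receptor alone and lack TRPC4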); conditions: HEK293 mu-opioid cells, Fluo-4 calcium fluorescence, at 10 µM; stronger effect = higher value
[16] = nonspecific potentiation of DAMGO calcium response – cell-based, HEK293 mu-opioid receptor line, counter-screen for TRPC4 allosteric potentiator project, confirmation (AID 449724;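 active = calcium signal rise more than 3 SD above the low-dose agonist control mean, in both duplicate plates and the primary screen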;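 note: HEK293 cells carrying mu-opioid receptor only with no TRPC4 channel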); conditions: HEK293 mu-opioid receptor cells, Fluo-4 calcium flux, at 10 µM, compound added before EC20 DAMGO stimulus; stronger effect = higher value

Measured: activation

COc1ccc(C(CNC(=O)C(Cc2ccccc2)NC(N)=O)N(C)C)cc1 (stereo not given)
active: [1] 92% | [2] 90% | [10] 32%
inactive: all other assays above

COc1ccc(C)c(NC(=O)NCCc2cnc[nH]2)c1
active: [1] 152% | [10] 33% | [12] 56.4%
inactive: all other assays above

CC1CC(C)CN(CCCNC(=O)Cn2cccc2C(=O)c2ccccc2)C1 (stereo not given)
active: [1] 162% | [2] 98% | [10] 50.5% | [12] 62.1%
inactive: all other assays above

O=C(c1sc2ccccc2c1Cl)N(Cc1ccccc1)C1CCS(=O)(=O)C1 (stereo not given)
active: [10] 36%
inactive: all other assays above

CN(C)c1ccc(C(CNC(=O)Cc2cccc3ccccc23)N(C)C)cc1 (stereo not given)
active: [1] 102%
inactive: all other assays above

O=C(Cc1cccc(F)c1F)NC1CCCN(Cc2ccc(Cl)cc2)C1 (stereo not given)
active: [10] 37.5%
inactive: all other assays above

CN(C)C(CNC(=O)Cc1ccc([N+](=O)[O-])cc1)c1ccccc1 (stereo not given)
active: [1] 161% | [2] 124%
inactive: all other assays above

COc1ccc(CC(=O)NCC(c2ccc(OC)cc2)N(C)C)cc1 (stereo not given)
active: [1] 200% | [2] 95% | [10] 46.5%
inactive: all other assays above

CCN1CCN(c2ncnc3sc(C)c(-c4ccccc4)c23)CC1
active: [1] 107%
inactive: all other assays above

CCCCCc1c(O)nc(SCCN(C)C)[nH]c1=O
active: [1] 63% | [12] 15.6%
inactive: all other assays above

O=C(CC1C(=O)NCCN1Cc1cccc(Oc2ccccc2)c1)NCCc1ccccn1 (stereo not given)
active: [1] 99% | [12] 42.3%
inactive: all other assays above

CC(C)(C)c1cc(O)c(C(C)(C)C)cc1O
active: [1] 100% | [12] 55.9% | [15] 47.1%
inactive: all other assays above

O=C(NC1CCCN(Cc2ccc(Cl)cc2)C1)C1CCC1 (stereo not given)
active: [1] 120% | [2] 58% | [10] 47.5% | [12] 39.7%
inactive: all other assays above

COc1ccc(C(CCNCc2ccc(N(C)C)cc2)c2ccccc2)cc1 (stereo not given)
active: [1] 165% | [12] 26.5%
inactive: all other assays above

CCn1c(N2CCN(C(=S)NCCc3ccccc3)CC2)nc2ccccc21
active: [12] 21%
inactive: all other assays above

— PubChem BioAssay
